Measured values from the supplement of paper PMC13172266.
Structures can show the parent of a compound that is named as a salt.

Columns and labels:
Assay in all cases: cell proliferation relative to vehicle (% of vehicle); higher = less growth inhibition
Conditions in all cases: 72 h
[1] = tested on: U2932 TK216-resistant clone 2
Procedure, shortened: (§1)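 Each of 348 targeted inhibitors was tested at 500 nM or 50 nM for 72 h on U2932 cells, both parental and two clones resistant to an ETS-targeting agent. Readout was by MTT with absorbance read on a Cytation 3. Proliferation appears as percent of proliferating cells relative to vehicle (DMSO).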

[2] = tested on: U2932 TK216-resistant clone 3
Procedure, shortened: as §1

U2932 parental = tested on: U2932 parental
Procedure, shortened: as §1

Row | SMILES | cell proliferation ([1]; 50 nM) | cell proliferation ([1]; 500 nM) | cell proliferation ([2]; 50 nM) | cell proliferation ([2]; 500 nM) | cell proliferation (U2932 parental; 50 nM) | cell proliferation (U2932 parental; 500 nM)
1 | CCCCc1nc2cc(/C=C/C(=O)NO)ccc2n1CCN(CC)CC [Pracinostat (SB939)] | 107 | 54 | 89.2 | 64.4 | 91.7 | 50.1
2 | COc1ccc(C(=O)C2CCN(CC(=O)N(Cc3nc4c(c(=O)[nH]3)COCC4)CC3CC3)CC2)cc1 | 99.7 | 95.3 | 92.2 | 93.6 | 97.7 | 97.5
3 | FC(F)(F)c1ccc(/C=C/c2nc(COc3ccc(CCCCn4ccnn4)cc3)co2)cc1 [Mubritinib (TAK 165)] | 90.7 | 61 | 80.9 | 63.5 | 85.6 | 57.4
4 | CN(c1ncccc1CNc1nc(Nc2ccc3c(c2)CC(=O)N3)ncc1C(F)(F)F)S(C)(=O)=O | 95.6 | 91.2 | 99.2 | 95.2 | 96.9 | 87.2
5 | c1cc(-c2cnn3cc(-c4ccc(OCCN5CCCCC5)cc4)cnc23)ccn1 [Dorsomorphin 2HCl] | 113 | 98 | 119 | 108 | 110 | 98.3
6 | O=c1cc(N2CCOCC2)oc2c(-c3ccccc3)cccc12 | 110 | 102 | 100 | 97.3 | 105 | 105
7 | CN[C@@H](C)C(=O)N[C@H](C(=O)N1CCC[C@H]1C(=O)Nc1snnc1-c1ccccc1)C1CCCCC1 | 102 | 111 | 97.2 | 107 | 95 | 103
8 | O=c1[nH]c(=O)n([C@H]2C[C@H](O)[C@@H](CO)O2)cc1F [Floxuridine] | 60.3 | 37.4 | 95.2 | 72.5 | 73.1 | 34.2
9 | c1ccc(Cn2c(-c3ccc(OC[C@H](C4CCNCC4)n4c(-c5ccccc5)nc5ccccc54)cc3)nc3ccccc32)cc1 [Deltarasin] | 102 | 88 | 98.8 | 83.6 | 103 | 91.4
10 | C=CCc1ccc(O)c(-c2ccc(O)c(CC=C)c2)c1 [Honokiol] | 108 | 111 | 104 | 102 | 100 | 106
11 | Clc1ccc(C2(c3ccc(-c4cn[nH]c4)cc3)CCNCC2)cc1 | 88.5 | 48.2 | 94.6 | 73.6 | 93 | 75.5
12 | COc1cc(OCc2cccc(-c3ccccc3)c2C)cc(OC)c1CN1CCCC[C@H]1C(=O)O [PD-1/PD-L1 inhibitor 1] | 103 | 99.6 | 96.8 | 104 | 101 | 95.3
13 | Nc1cccc2c1CN(C1CCC(=O)NC1=O)C2=O (configuration not stated) [Lenalidomide (CC-5013)] | 107 | 98 | 102 | 96 | 98 | 99.7
14 | COc1nc(C)cnc1NS(=O)(=O)c1cccnc1-c1ccc(-c2nnco2)cc1 [Zibotentan (ZD4054)] | 95.1 | 104 | 106 | 102 | 97.2 | 95.2
15 | CO[C@@]12[C@H](COC(N)=O)C3=C(C(=O)C(C)=C(N)C3=O)N1C[C@@H]1N[C@@H]12 [Mitomycin C] | 94.8 | 13.8 | 96.6 | 26.4 | 91.3 | 35.8
16 | CCC[C@H](Nc1nc(-c2ccc(NC(=O)NCC)c(OC)c2)ncc1C)c1cccnc1 [CYT997 (Lexibulin)] | 10.1 | 9.29 | 8 | 12.1 | 10.4 | 14.3
17 | CCCS(=O)(=O)Nc1ccc(F)c(C(=O)c2c[nH]c3ncc(-c4ccc(Cl)cc4)cc23)c1F [Vemurafenib (PLX4032, RG7204)] | 106 | 110 | 101 | 108 | 101 | 100
18 | COc1cc2c(Oc3ccc4[nH]c(C)cc4c3F)ncnc2cc1OCCCN1CCCC1 [Cediranib (AZD2171)] | 105 | 92.6 | 99.8 | 83 | 96.7 | 90.4
19 | Nc1nccc2c1ncn2C1C=C(CO)C(O)C1O (configuration not stated) [3-Deazaneplanocin A (DZNeP)] | 103 | 86.2 | 102 | 82.1 | 98.1 | 81.5
20 | CC1(C)CNc2cc(NC(=O)c3cccnc3NCc3ccncc3)ccc21 [Motesanib Diphosphate (AMG-706)] | 103 | 97.7 | 104 | 87.8 | 97.4 | 93.9
21 | Cc1cc(CS(=O)(=O)c2ccccc2)cc(OCc2ccc(CN3CCC[C@@H]3CO)cc2)c1 | 105 | 90.6 | 106 | 97.9 | 97.2 | 107
22 | O=C1c2c(O)ccc(O)c2C(=O)c2c(NCCNCCO)ccc(NCCNCCO)c21 [Mitoxantrone HCl] | 9.19 | 5.75 | 14.8 | 10.6 | 16.4 | 7.06
23 | CC(C)C[C@H](NC(=O)[C@H](CCc1ccccc1)NC(=O)CN1CCOCC1)C(=O)N[C@@H](Cc1ccccc1)C(=O)N[C@@H](CC(C)C)C(=O)[C@@]1(C)CO1 [Carfilzomib (PR-171)] | -2.48 | -4.13 | -2.24 | -4.17 | -1.34 | -1.99
24 | Cn1cc(C2=C(c3ccc(Cl)cc3Cl)C(=O)NC2=O)c2ccccc21 | 105 | 96.2 | 105 | 108 | 97.8 | 100

Row | SMILES | cell proliferation ([1]; 50 nM) | cell proliferation ([1]; 500 nM) | cell proliferation ([2]; 50 nM) | cell proliferation ([2]; 500 nM) | cell proliferation (U2932 parental; 50 nM) | cell proliferation (U2932 parental; 500 nM)
25 | Cn1cc(-c2ccc3nnc(C(F)(F)c4ccc5ncccc5c4)n3n2)cn1 | 102 | 103 | 106 | 113 | 99.8 | 99.2
26 | C[C@@H]1CCN(C(=O)CC#N)C[C@@H]1N(C)c1ncnc2[nH]ccc12 | 102 | 104 | 113 | 98.5 | 109 | 107
27 | CNc1nc(Nc2cn(C(C)(C)C#N)nc2C)ncc1C(F)(F)F | 101 | 96.4 | 101 | 95.2 | 100 | 98.2
28 | O=C(CCCCCCNC(=O)c1cnc(N(c2ccccc2)c2ccccc2)nc1)NO [Rocilinostat (ACY-1215)] | 104 | 104 | 110 | 96.5 | 98.5 | 92.2
29 | CO[C@H]1C[C@@H]2CC[C@@H](C)[C@@](O)(O2)C(=O)C(=O)N2CCCC[C@H]2C(=O)O[C@H]([C@H](C)C[C@@H]2CC[C@@H](OCCO)[C@H](OC)C2)CC(=O)[C@H](C)/C=C(\C)[C@@H](O)[C@@H](OC)C(=O)[C@H](C)C[C@H](C)/C=C/C=C/C=C/1C [Everolimus (RAD001)] | 65.8 | 65.5 | 64.2 | 66.5 | 55.5 | 59.1
30 | CCNc1nc(Nc2cc(F)c(C(=O)N3CCOCC3)cc2OC)ncc1C(F)(F)F | 101 | 97.4 | 97.8 | 104 | 104 | 101
31 | CNC(=O)c1cc(Oc2ccc(NC(=O)Nc3ccc(Cl)c(C(F)(F)F)c3)cc2)ccn1 [Sorafenib] | 114 | 107 | 105 | 122 | 101 | 112
32 | Cn1cc(-c2ccc3c(c2)CCN3C(=O)Cc2cccc(C(F)(F)F)c2)c2c(N)ncnc21 | 105 | 102 | 108 | 121 | 101 | 105
33 | CC(C)NCCCn1c(Sc2cc3c(cc2I)OCO3)nc2c(N)ncnc21 | 113 | 6.42 | 105 | 31.6 | 112 | 6.73
34 | NC(=O)c1ccc(-c2nc(-c3ccccn3)c(-c3ccc4c(c3)OCO4)[nH]2)cc1 | 115 | 109 | 100 | 102 | 101 | 101
35 | COc1cc2ncnc(Nc3ccc(O)c(Br)c3)c2cc1OC | 106 | 111 | 96.2 | 105 | 98.3 | 101
36 | CN(C)Cc1c(C(=O)NCCOc2ccc(C(=O)NO)cc2)oc2ccccc12 | 99.6 | 40.3 | 91.6 | 47.6 | 81.5 | 32.6
37 | COc1cc2nccc(Oc3ccc(NC(=O)C4(C(=O)Nc5ccc(F)cc5)CC4)cc3)c2cc1OC [Cabozantinib malate (XL184)] | 109 | 109 | 102 | 95.7 | 109 | 103
38 | CC[C@]1(O)C[C@H]2CN(CCc3c([nH]c4ccccc34)[C@@](C(=O)OC)(c3cc4c(cc3OC)N(C=O)[C@H]3[C@@](O)(C(=O)OC)[C@H](OC(C)=O)[C@]5(CC)C=CCN6CC[C@]43[C@@H]65)C2)C1 [Vincristine sulfate] | 9.22 | 10 | 7.89 | 9.97 | 10.4 | 13.4
39 | OCCn1cc(-c2ccc3c(c2)CC/C3=N\O)c(-c2ccncc2)n1 | 105 | 106 | 97 | 91.9 | 105 | 103
40 | CN(Cc1cnc2nc(N)nc(N)c2n1)c1ccc(C(=O)N[C@@H](CCC(=O)O)C(=O)O)cc1 [Methotrexate] | 102 | 37.1 | 102 | 67.8 | 99.4 | 29.9
41 | COc1cc(Nc2ncc3c(n2)-c2ccc(Cl)cc2C(c2c(F)cccc2OC)=NC3)ccc1C(=O)O [Alisertib (MLN8237)] | 73.6 | 79.3 | 61.8 | 72.8 | 52.2 | 53.2
42 | Nc1ccn([C@@H]2O[C@H](CO)[C@@H](O)C2(F)F)c(=O)n1 [Gemcitabine] | 15.3 | 14.9 | 20.1 | 19.1 | 12.5 | 14.6
43 | NC(=O)c1ccc(I)c([N+](=O)[O-])c1 [Iniparib (BSI-201)] | 107 | 98.2 | 105 | 103 | 97 | 102
44 | Cc1cccc(-c2[nH]c(CNc3ccccc3F)nc2-c2ccc3ncnn3c2)n1 | 106 | 102 | 99.6 | 106 | 104 | 98.6
45 | CN(C)CC[C@H](CSc1ccccc1)Nc1ccc(S(=O)(=O)NC(=O)c2ccc(N3CCN(Cc4ccccc4-c4ccc(Cl)cc4)CC3)cc2)cc1[N+](=O)[O-] | 89.5 | 39.6 | 96.6 | 37.4 | 92 | 61.2
46 | O=C(c1ccc(/C=C/c2n[nH]c3ccccc23)cc1)N1CCNCC1 | 109 | 91 | 104 | 82.4 | 95 | 72.2
47 | COc1ccc(S(=O)(=O)N(C(C)=O)c2ccccc2/C=C/c2cc[n+]([O-])cc2)cc1 | 103 | 12.6 | 99.5 | 13.2 | 88.7 | 11.3
